According to PubChem BioAssay AID1159580 (chemical genetic matrix, 2015):
The whole screen tested about 5,500 compounds, of which about 2,000 (36%) were called active. Inconclusive results (about 18%) are left out. Rule as the data show it: active = normalized growth mostly below about 0.91 (no sharp cut-off); inconclusive = no clear call, values can overlap the other calls; inactive = mostly above about 0.92. Some of the results follow.

Assay: chemical genetic growth profiling, strain panel (AID 1159580);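 also: tested at 20 µM; growth read once vehicle control cultures reached saturation at 30 °C; 1 = growth at the plate median or of vehicle wells; lower values mean less growth of the strain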
Conditions: S. cerevisiae deletion strains, growth OD

Measured: normalized growth

CC1CC2C3CCC4=CC(=O)C=CC4(C)C3(F)C(O)CC2(C)C1(O)C(=O)CO (stereo not drawn)
inactive: locus YAL040C, strain CLN3, stronger effect = lower value 0.987 | locus YDR363W, strain ESC2, stronger effect = lower value 0.955 | locus YER002W, strain NOP16, stronger effect = lower value 1 | locus YGR078C, strain PAC10, stronger effect = lower value 1.02 | locus YNL175C, strain NOP13, stronger effect = lower value 1.01 | locus YNL197C, strain WHI3, stronger effect = lower value 0.999 | locus YNL224C, strain SQS1, stronger effect = lower value 1.01 | locus YOR083W, strain WHI5 (second series), stronger effect = lower value 1.01
